The values below come from article PMC7819943, “Rice protein-binding microarrays: a tool to detect cis-acting elements near promoter regions in rice”.

Whole data set: some 68,000 sequences, median “fluorescence intensity (a.u.)” near 9,100, cut for the highest 2% near 16,000. What follows is part of a selection rich in the highest values, with near analogues and random picks from the rest.

In this test the target is OsWRKY34 (Oryza sativa, UniProt Q0JBA9 1-250). Kind of test: protein-binding microarray (RPBM); PBS, 2% BSA, 51.3 ng/ul salmon testes DNA, 50 uM zinc acetate, 200 nM TF, 25 C, 1 h; high values mean tight binding. Particulars: protein: recombinant; tags: N-terminal polyhistidine and DsRed monomer fusion (pET32a); label: CyDye5-dUTP incorporated in the synthesized complementary strand; 3' TTTTT single-stranded linker to array surface; dsDNA, one strand shown. The essentials: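 The binding signal for each feature is its fluorescence intensity in arbitrary units. An Axon 4000B scanner was used to read a custom Agilent array that had been made double-stranded with Cy5-dUTP primer extension, blocked with 2% BSA, incubated at 25 °C for 1 h with 200 nM protein in PBS, 2% BSA, salmon testes DNA and 50 µM zinc acetate, and washed. The protein was an N-terminal polyhistidine–DsRed transcription factor fusion from E. coli BL21-CodonPlus, purified on Ni–NTA.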
Chain of OsWRKY34 (Q0JBA9 entry or part of it): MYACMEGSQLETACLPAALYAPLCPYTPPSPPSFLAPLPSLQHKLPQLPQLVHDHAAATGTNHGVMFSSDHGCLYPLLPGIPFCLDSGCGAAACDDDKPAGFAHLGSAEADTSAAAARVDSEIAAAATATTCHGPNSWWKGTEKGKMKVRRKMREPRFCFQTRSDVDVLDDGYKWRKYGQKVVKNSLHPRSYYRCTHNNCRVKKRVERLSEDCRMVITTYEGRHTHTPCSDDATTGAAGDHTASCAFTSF
For the sequence “CTACTCCCTCCATTTCGAAATGTTTGACACCGTTGACTTTCGGAGTCACCTAGTGCAG”, the binding signal was 13900 fluorescence intensity (a.u.).

As for “CGCCTGTCAAATCCTAGTCAGGGAATCTGTCTTCCATCTACGGAGTCACCTAGTGCAG”, the binding signal is 9100 fluorescence intensity (a.u.).

Turning to “TTCTTCGTTTTTCTGAGTACGATCTCCCAGGGTTATAATCCGGAGTCACCTAGTGCAG”, the binding signal is 8850 fluorescence intensity (a.u.).

For the sequence “TCTTAAGCGTGTTCATGGGTCTTGTTATGCTCAAGTCAAACGGAGTCACCTAGTGCAG”, the binding signal was 8950 fluorescence intensity (a.u.).

Turning to “TATATTGTCTGTTTTCTCTTGAATCTTTCCTATCCAGTAGCGGAGTCACCTAGTGCAG”, the binding signal is 8490 fluorescence intensity (a.u.).

On to “TGACATGGTTGTTAGGGTTTGCGAGCAAATTTTCGTGGGGCGGAGTCACCTAGTGCAG”, for which the binding signal was 10100 fluorescence intensity (a.u.).

On to “ATACTAGTCCATTCGAGTTGAAACGTTCAGTGAACAGCTACGGAGTCACCTAGTGCAG”, for which the binding signal was 8030 fluorescence intensity (a.u.).

As to “TGTCGTCCTTCAGGCCAACTTTGTCTTCCTTTGTTTCGACCGGAGTCACCTAGTGCAG”, the binding signal was 16400 fluorescence intensity (a.u.).

In the case of “CGCTGATTGGGTTGGGTCGGGTTAGCTTTGGTTTCAATGCCGGAGTCACCTAGTGCAG”, the binding signal is 11200 fluorescence intensity (a.u.).

Take “TAAATGTTTAACGTCGTTGACTTTTTTAAACATGTATGACCGGAGTCACCTAGTGCAG”: the binding signal was 19200 fluorescence intensity (a.u.).

On to “CCATATCGTTTTGACGTTTTTAGTGTAGGTCAATTTATAGCGGAGTCACCTAGTGCAG”, for which the binding signal is 8170 fluorescence intensity (a.u.).

On to “TAGCTCCATTGTTCGATCTCATCTCCCTTAGCTAGCTACTCGGAGTCACCTAGTGCAG”, for which the binding signal was 8130 fluorescence intensity (a.u.).

For “AAACATGTGCTAAAAAGTCAACGGTGTCAAACATTTTGAACGGAGTCACCTAGTGCAG”, the binding signal is 10400 fluorescence intensity (a.u.).

For the sequence “CTGATTATACCATTGTTTTCGTTGCAACTAAATCTTGATACGGAGTCACCTAGTGCAG”, the binding signal was 9280 fluorescence intensity (a.u.).

Turning to “CCGACGCCTACTACTTCGCCCACTAGCCACGCGTGCTGCCCGGAGTCACCTAGTGCAG”, the binding signal was 9050 fluorescence intensity (a.u.).

With “GCAACCTCAGGATGCTCCACGAGCTTTCTCTTAGCTACAACGGAGTCACCTAGTGCAG”, the binding signal is 17000 fluorescence intensity (a.u.).

As for “CATACTGTTCCACTCGCCCTCGTTTTCTCCGCCACCGAGCCGGAGTCACCTAGTGCAG”, the binding signal was 8450 fluorescence intensity (a.u.).

With “CGCCTGCCTGCCGCCACCGCCACTCCACTTTGCTTCACCGCGGAGTCACCTAGTGCAG”, the binding signal is 9570 fluorescence intensity (a.u.).

Turning to “ACTTGTATTCTTCCTCGTCTTCCTCTTCTGTATTTCTGGTCGGAGTCACCTAGTGCAG”, the binding signal is 8140 fluorescence intensity (a.u.).

Consider “CGGGGTGGGAGCAGGGGTCGCGCGGCGGGGTGCGGCCATGCGGAGTCACCTAGTGCAG”, for which the binding signal is 10100 fluorescence intensity (a.u.).

As for “TGGCTCCTTTTAAGTTATTCTTCCCAAACAGACATGATTTCGGAGTCACCTAGTGCAG”, the binding signal was 8660 fluorescence intensity (a.u.).

As for “GCAGACAACTCCGTCGCTGTTACTTCCTCTATGCCAAAACCGGAGTCACCTAGTGCAG”, the binding signal is 9350 fluorescence intensity (a.u.).

For “GGTTATTTATTTTTATTGGTTTCCCCATTACTGTTGACAGCGGAGTCACCTAGTGCAG”, the binding signal was 8360 fluorescence intensity (a.u.).

Regarding “AAGGTGGTGGGGCAGGTGGAGCGGGTGGTCGGGGCGACGCCGGAGTCACCTAGTGCAG”, the binding signal was 11300 fluorescence intensity (a.u.).

Regarding “TTCACCCACGTTTCTGCCCAACCCTCTCACCCTAGCTTAGCGGAGTCACCTAGTGCAG”, the binding signal is 10800 fluorescence intensity (a.u.).

For the sequence “TTGACTTTTTAAAATATGTTTGACCGTTCGTCTTATTCAACGGAGTCACCTAGTGCAG”, the binding signal is 8040 fluorescence intensity (a.u.).

As to “CGAGCTGCTGATGGCCCCTATGCCACATCTACTATGCATGCGGAGTCACCTAGTGCAG”, the binding signal was 17100 fluorescence intensity (a.u.).

As for “GTCTCATTCTTCTTATTTCCATTTTTTTTTTCTCTCAAAACGGAGTCACCTAGTGCAG”, the binding signal is 11100 fluorescence intensity (a.u.).

Regarding “GATCGTGGGAGGGAGGATTGGCCGGTTGTACTACAGTTGACGGAGTCACCTAGTGCAG”, the binding signal is 8660 fluorescence intensity (a.u.).

On to “TTAGATGTGGCCAGTTTTGATTTCTAGCTTATAGGATCGTCGGAGTCACCTAGTGCAG”, for which the binding signal was 9000 fluorescence intensity (a.u.).

In the case of “AAATATTTGACGCCGTTGACTTTTTTAAATATGTTTAACCCGGAGTCACCTAGTGCAG”, the binding signal is 27200 fluorescence intensity (a.u.).

Regarding “ACTTCTACTCCTACTTCCCTGTGTGGCCCACAGCTAGATACGGAGTCACCTAGTGCAG”, the binding signal is 10300 fluorescence intensity (a.u.).

For the sequence “GCCCGCTGCTATTCTCTCTCATCTTTTATCCTATTAAAATCGGAGTCACCTAGTGCAG”, the binding signal is 13200 fluorescence intensity (a.u.).

On to “AGACGAACAGTCAAATATGTGCTAAAAAGTCAACGGTGTCCGGAGTCACCTAGTGCAG”, for which the binding signal is 17500 fluorescence intensity (a.u.).

For “CCTTTTCAAGTATTATTGCTGTTTGATTCATCTCTCTTTGCGGAGTCACCTAGTGCAG”, the binding signal was 9510 fluorescence intensity (a.u.).

Consider “CCGCCGCCGTTCCGTTTTTTCTCTCTCGCGCCGCCGCCAGCGGAGTCACCTAGTGCAG”, for which the binding signal is 17300 fluorescence intensity (a.u.).

As for “GGGGTTTGCTATTCTGGCTCTCTATTAAGCTCATAAAAAACGGAGTCACCTAGTGCAG”, the binding signal was 23500 fluorescence intensity (a.u.).

For the sequence “AAACTCTCACTCGCTCACTCACACCTCACACGCTGCTGCTCGGAGTCACCTAGTGCAG”, the binding signal was 8070 fluorescence intensity (a.u.).

For the sequence “ATACTCCCTCCGTTTCAAAATGTTTGACATCGTTGACTTTCGGAGTCACCTAGTGCAG”, the binding signal was 9980 fluorescence intensity (a.u.).

As for “GCGTGTGTTCTTGTGCTGGATTGTGGAGTTCTTGATCCCTCGGAGTCACCTAGTGCAG”, the binding signal was 10000 fluorescence intensity (a.u.).

In the case of “GCCCGGCCCAGTAGATACCACCACCTCACACTCCATTCGCCGGAGTCACCTAGTGCAG”, the binding signal was 9860 fluorescence intensity (a.u.).

Turning to “CAAAACAGAAGAGCCAGGTTAGTTTAGTTGGTCATATTCACGGAGTCACCTAGTGCAG”, the binding signal was 8310 fluorescence intensity (a.u.).
